Assay outcomes: PubChem, National Center for Advancing Translational Sciences (NCATS)
RGS4 inhibitor – inhibitors of human regulator of G protein signaling 4 | P49798 | Transcreener GDP fluorescence polarization, RGS4-accelerated GTP hydrolysis | Potency, µM (top dose mostly 114 µM), for the others: at the top dose activity change, negative = inhibition, hits mostly inhibitors | hit rate 0.039% among 390,000 | AID 504845; further: potency means the concentration at half of the fitted maximal effect; on the % scale 0 is the no-effect control and ±100 the full control effect; nearly all actives have a fitted effect of over 75% in size
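MLSMR compounds (23 nl, pin-transferred) preincubated 10 min at room temperature with a 500nM (2x) first reagent, then RGS4 at 900nM (2x) plus Transcreener GDP mix added; fluorescence polarization (620/688 nm) read before and after 90 min at 30 °C.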
Mito fusion act – mitochondrial division inhibition or fusion activation; S. cerevisiae fusion-defective mutant growth rescue, CellTiterGlo 48 h; Potency, µM (doses to about 46.1 µM), for inactives: top-dose growth rescue (activation), usual class: activators; hit rate 0.23% among 320,000; further: potency means the concentration at half of the fitted maximal effect; % of control where 0% means no effect; nearly all actives have a fitted effect of over 45% in size
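Yeast fusion mutant, YPEG (non-fermentable carbon), compound, 48 h at 37C non-permissive; CellTiterGlo added, 10 min RT, luminescence read. Rescued growth = division inhibition.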
ClpP mod – qHTS Assay for Activators of ClpP. purified B. subtilis ClpP, FRET peptide cleavage, 20 min. Potency, µM (highest dose often 57.5 µM), inactives show top-dose activity change, negative = active. hit rate 1.9% among 340,000. AID 651965, 2013; active means well fitted falling curve with a large enough effect; inconclusive means small, poorly fitted or top-dose-only effect; inactive means no such curve, though single readings can be large or run the other way; further: potency means the concentration at half of the fitted maximal effect; the source files actives as falling curves though it sought activators and does not explain the sign; nearly all actives have a fitted effect of over 65% in size
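Buffer: 100 mM Tris/HCl pH8, 100 mM KCl, 0.05% low protease BSA, 2.5% glycerol, 0.01% Tween-20. ClpP 10 microg/mL final; 20 min RT; delta FRET normalized to ADEP and DMSO controls.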
IDH1 R132H inh – blocks human mutant IDH1 R132H enzyme | O75874 | IDH1-R132H enzyme, NADPH consumption, diaphorase/resazurin fluorescence | Potency, µM (series often up to 76.6 µM), inactives show at the top dose activity change, negative = inhibition, actives largely listed as inhibitors | hit rate 0.093% among 390,000 | AID 602179; further: potency means the concentration at half of the fitted maximal effect; on the % scale 0 is the no-effect control and ±100 the full control effect; nearly all actives have a fitted effect of over 65% in size
Target sequence (O75874 whole entry R132H, stated change not applied): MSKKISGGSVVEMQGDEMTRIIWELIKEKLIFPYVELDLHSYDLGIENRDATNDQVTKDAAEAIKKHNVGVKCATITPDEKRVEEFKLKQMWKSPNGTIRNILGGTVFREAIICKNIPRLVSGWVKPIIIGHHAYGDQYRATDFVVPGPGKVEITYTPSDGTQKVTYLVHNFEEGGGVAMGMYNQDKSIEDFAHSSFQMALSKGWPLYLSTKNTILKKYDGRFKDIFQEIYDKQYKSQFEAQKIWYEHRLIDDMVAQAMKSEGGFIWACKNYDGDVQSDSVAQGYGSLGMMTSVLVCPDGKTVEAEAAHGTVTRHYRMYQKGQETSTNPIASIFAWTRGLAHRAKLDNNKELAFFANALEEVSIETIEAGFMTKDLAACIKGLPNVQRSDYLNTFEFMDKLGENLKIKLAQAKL
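IDH1-R132H (0.5 ug/mL) preincubated 30 min with compound, then NADPH (0.016 mM) and alpha-KG (2 mM) added; 80 min at RT, pH 7.5. Remaining NADPH coupled via diaphorase/resazurin to fluorescence (540/590 nm); concentration-response curves normalized to no-enzyme control.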
ASM inhibitor – blocks human secretory acid sphingomyelinase; Potency, µM (titrated, usually from 57.5 µM), for inactives: at the highest dose activity change, negative = inhibition, hits mostly inhibitors; placental ASM, HMU-PC fluorogenic substrate, 60 min; P17405; hit rate 0.006% among 340,000; further: potency means the concentration at half of the fitted maximal effect
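Human placenta-derived ASM preincubated with compound 10 min at room temperature, then reacted with 9 uM (final) fluorogenic HMU-PC substrate for 60 min at 37 C. Stop solution raises pH to 10; fluorescence read at Ex 386/Em 447 nm.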
LDHA inh – LDHA (human) enzyme inhibition; P00338; purified LDHA, NADH/diaphorase-resazurin fluorescence; stronger effect = lower value; activity change, % (values are at about 110 or 230 µM); AID 1347041; hit rate 0.15% among 480,000; in the data active means activity change below about -30%; inconclusive means mostly about -25% to -30%;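 further: plate controls were DMSO wells for no effect and wells without enzyme for full effect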
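Human LDH5 at 2 nM final in Tris HCl pH 7.4 with 0.06 mM NADH and 0.2 mM pyruvate, reacted 5 minutes at room temperature. Remaining NADH coupled via diaphorase/resazurin; resorufin fluorescence read at 0 and 20 minutes, normalized to enzyme-free and DMSO wells.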
IDH1 autofl – counter-screen for mutant IDH1 inhibitors: fluorescence interference; shares compounds with IDH1 R132H inh; Resorufin detection reagent fluorescence interference, cell-free; inhibition of signal, % at 51.2 µM; 750 tested, under 10 active; AID 623980;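 further: 0% = wells with normal resorufin and full inhibition = wells lacking resorufin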
WT IDH1 inh – selectivity of mutant IDH1 inhibitors: human wild-type IDH1; shares compounds with IDH1 R132H inh; WT IDH1 enzyme, NADPH diaphorase/resazurin fluorescence; Potency, µM (highest dose often 115 µM), for the others: at the top dose activity change, negative = inhibition, hits mostly inhibitors; hit rate 9% among 750;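 further: potency means the concentration at half of the fitted maximal effect; 0% = full WT IDH1 enzyme control and full inhibition = no enzyme wells; nearly all actives have a fitted effect of over 55% in size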
Target sequence (O75874 whole entry, looked up): as the sequence (O75874 whole entry R132H, stated change not applied) above, with H132R counted along it
mIDH1 confirm – mutant IDH1 (human) inhibition, confirmed | AID 624002 | hit rate 83% among 750 | shares compounds with IDH1 R132H inh | IDH1 R132H enzyme, NADPH diaphorase/resazurin fluorescence | Potency, µM (highest dose often 76.6 µM), without a hit: at the top dose activity change, negative = inhibition, usual class: inhibitors; further: potency means the concentration at half of the fitted maximal effect; nearly all actives have a fitted effect of over 50% in size
An asterisk follows results filed as active; i = inactive; ? = inconclusive; · = no result shown. Shown is part of a subset that was picked to be rich in hits. Unless noted, the call rests on the fitted dose curve; in most records, active means well fitted curve in the direction sought with a large enough effect; inconclusive means small, poorly fitted or top-dose-only effect, or another doubt; inactive means no such curve, though single readings can be large; an effect the other way counts as inactive or inconclusive.

SMILES	RGS4 inhibitor	Mito fusion act	ClpP mod	IDH1 R132H inh	ASM inhibitor	LDHA inh	IDH1 autofl	WT IDH1 inh	mIDH1 confirm
Cc1ccc(N2C(S)=C(C#N)C(=O)NC2c2cccs2)cc1 (stereo not drawn)	?	-1.0%	0.8%	52.1µM*	0.9%	-2.5	3.7	20.4%	?
COC(=O)C1=CN(C(C)C)C=C(C(=O)OC)C1c1ccc(C(F)(F)F)cc1	·	·	·	·	·	-2.5	·	·	·
Cc1nn(CCc2nn[nH]n2)c2nc(-c3ccc(C4CCCCC4)cc3)cc(C(F)(F)F)c12	-6.9%	6.1%	·	52.1µM*	38.5%	-5.8	-14.0	50.1µM*	39.8µM*
O=C(NC1CCCC1)C(c1ccccc1)N(C(=O)c1csnn1)c1ccccc1F (stereo not drawn)	-7.8%	1.9%	·	?	-5.1%	-16.7	-6.5	-2.1%	25.1µM*
COc1cccc(N(C(=O)c2csnn2)C(C(=O)NC2CCCC2)c2ccccc2)c1 (stereo not drawn)	-14.7%	-3.2%	-1.6%	?	-0.7%	-9.4	3.7	-4.1%	39.8µM*
Fc1ccc(COc2ccc(Cl)cc2)cc1	·	·	·	·	·	-19.7	·	·	·
COCc1ccc(-c2c(-c3ccsc3)oc(=O)c3cc(OC)c(OC)cc23)cc1	9.0%	·	31.6µM*	15.8µM*	-6.8%	-5.3	5.7	1.3%	10µM*
O=C(NC1CCCCC1)C(c1ccco1)N(C(=O)c1csnn1)c1cccc(Cl)c1 (stereo not drawn)	-30.9%	29.5%	-0.6%	?	-5.2%	-2.3	0.3	-1.5%	28.2µM*
CN(Cc1nc2ccsc2c(=O)[nH]1)C(=O)c1cnn(-c2ccc(F)cc2)c1-n1cccc1	·	·	·	·	·	6.9	·	·	·
CCN(CC)c1ccc(-c2nn3c(-c4n[nH]c5c4CCC5)nnc3s2)cc1	-50.0%	-3.4%	28.2µM*	?	i	1.3	2.3	-2.4%	39.8µM*
O=[N+]([O-])c1ccc(-c2nc(NCc3ccccc3)c3ccccc3n2)cc1	22.0%	-0.5%	·	-4.3%	-0.1%	-0.5	·	·	·
O=C(CN1C(=O)COc2ccc(S(=O)(=O)N3CCCCCC3)cc21)Nc1cccc(Cl)c1	0.1%	·	-5.1%	?	·	-14.4	-0.6	5.4%	?
CCOC(=O)N1CCN(Cc2nc(N)nc(Nc3ccc(Oc4ccccc4)cc3)n2)CC1	-28.5%	-3.4%	-0.8%	52.1µM*	-4.4%	1.1	1.7	-7.3%	?
Cc1ccc(-n2ncc3c(=O)[nH]c(SCC(=O)N4CCCc5ccccc54)nc32)cc1	-0.1%	-1.5%	-0.6%	?	-29.1%	-5.0	-5.5	10.3%	28.2µM*
c1ccc(-c2cc(-c3nnc4n3N=C(c3ccc5ccccc5c3)CS4)[nH]n2)cc1	-9.9%	?	1.8%	11.7µM*	-12.6%	-4.0	-0.7	-10.3%	7.08µM*
CN(C)C(=O)CN1CCN(c2ccnc3c(F)ccc(F)c23)CC1	·	·	·	·	·	0.0	·	·	·
Cc1ccc(S(=O)(=O)N(Cc2ccc(C(=O)NC3CC3)cc2)C2CC2)c(C)c1	·	·	·	·	·	10.0	·	·	·
COc1ccccc1NC(=O)COC(=O)Cc1cccs1	-12.1%	8.9%	·	7.0%	-1.5%	-8.2	·	·	·
